Measured values from the supplement of paper PMC10981050.
Where a name gives a salt, the structure may show the parent alone.

System: MOLM14
Assay: cell viability relative to vehicle control; higher = less cytotoxic
Conditions: 10 µM; SRSF2 genotype: SRSF2 wt/wt
Summary of the method: (§1)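 Mutant clones made by CRISPR editing and their isogenic wild-type counterparts, from four leukaemia lines, were exposed to a single 10 µM dose of each library compound for 48 h. The supernatant was then removed and CellTiter-Glo luminescence was read. Viability was reported as percent of the on-plate vehicle control.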

Row | Structure (SMILES) | cell viability
1 | OCC1OC(Oc2ccc(O)cc2)C(O)C(O)C1O (stereo not drawn) [alpha-Arbutin] | 109%
2 | CCCCCCCCCCCCCCCC(=O)OCC(O)C1OC(=O)C(O)=C1O [L-Ascorbyl 6-palmitate] | 109%
3 | COC(=O)[C@]12CCC(C)(C)C[C@H]1[C@H]1C(=O)C=C3[C@@]4(C)C=C(C#N)C(=O)C(C)(C)[C@@H]4CC[C@@]3(C)[C@]1(C)CC2 [Bardoxolone Methyl] | 0.13%
4 | COC(=O)c1cc(O)c(O)c(O)c1 [Methyl gallate] | 104%
5 | COc1ccccc1OCC(O)CO (centres undefined) [Guaifenesin (Guaiphenesin)] | 109%
6 | N#Cc1cccc(-c2c[nH]c3ncnc(N4CCOCC4)c23)c1 | 103%
7 | c1cncc(-c2cn[nH]n2)c1 | 99.2%
8 | C1=Cc2ccccc2Nc2ccccc21 [Iminostilbene] | 108%
9 | COc1ccc(-c2oc3c(CC=C(C)C)c(O)cc(O)c3c(=O)c2O[C@@H]2O[C@@H](C)[C@H](O)[C@@H](O)[C@H]2O)cc1 [Baohuoside I] | 88.5%

System: OCI-AML2
Assay: as above
Conditions: 10 µM; SRSF2 genotype: P95H/wt
Summary of the method: as §1

Row | Structure (SMILES) | cell viability
10 | CCN(CCCc1ccccc1)CCCc1ccccc1 [Alverine Citrate] | 87.6%
11 | CC(=O)OCC(=O)[C@@]12N=C(C)O[C@@H]1C[C@H]1[C@@H]3CCC4=CC(=O)C=C[C@]4(C)[C@H]3[C@@H](O)C[C@@]12C [Deflazacort (Calcort)] | 91.4%
12 | CS(=O)(=O)Nc1ccc([N+](=O)[O-])cc1OC1CCCCC1 | 107%
13 | O=C(/C=C/c1ccc(O)c(O)c1)O[C@@H]1C[C@](O)(C(=O)O)C[C@@H](O)[C@H]1O [Chlorogenic acid] | 99%
14 | Nc1ncnc2c1ncn2C1OC(COP(=O)(O)OP(=O)(O)O)C(O)C1O (centres undefined) | 96.3%
15 | C[C@@H]1Cc2c([nH]c3ccccc23)[C@@H](c2c(F)cc(/C=C/C(=O)O)cc2F)N1CC(C)(C)F | 117%
16 | O=C(c1ccccc1)c1ccc2nc(NC(=O)c3csc(C4CCN(c5ncnc6ccsc56)CC4)n3)[nH]c2c1 | 26.2%
17 | CC(C)NCC(O)c1ccc(O)c(O)c1 (centres undefined) [Isoprenaline hydrochloride] | 104%
18 | O=C(Nc1ccc(Br)cc1)c1c(O)cccc1O [Resorantel] | 4.86%
19 | Nc1ccn([C@@H]2O[C@H](CO)[C@@H](O)[C@H]2O)c(=O)n1 [Cytidine] | 82.5%
20 | O=C1[C@H]2CCCC[C@H]2C(=O)N1CCCCN1CCN(c2nsc3ccccc23)CC1 [Perospirone hydrochloride] | 73.7%
21 | COc1cc(C(=O)NS(=O)(=O)c2ccccc2C)ccc1Cc1cn(C)c2ccc(NC(=O)OC3CCCC3)cc12 [Zafirlukast (Accolate)] | 94.4%
22 | CCn1cc(C(=O)O)c(=O)c2cc(F)c(N3CCNCC3)nc21 [Enoxacin (Penetrex)] | 112%
23 | COc1ccc(S(=O)(=O)N(C(C)=O)c2ccccc2/C=C/c2cc[n+]([O-])cc2)cc1 | 6.25%
24 | Cc1cncc(CN2CCC(=C3c4ccc(Cl)cc4CCc4cccnc43)CC2)c1 [Rupatadine Fumarate] | 38.6%
25 | C/C(=C\C(=O)OCCCCCCCCC(=O)O)C[C@@H]1OC[C@H](C[C@@H]2O[C@H]2[C@@H](C)[C@H](C)O)[C@@H](O)[C@H]1O [Mupirocin calcium] | 97.3%
26 | O=C1[C@H](CC[C@H](O)c2ccc(F)cc2)[C@@H](c2ccc(O)cc2)N1c1ccc(F)cc1 [Ezetimibe (Zetia)] | 80.8%
27 | Cc1cc(F)c(C(=O)Nc2cccc(-c3nncn3C(C)C)n2)cc1-n1cnc(C2CC2)c1 [Selonsertib (GS-4997)] | 49.5%
28 | COc1cc(C(C)=O)ccc1O [Apocynin (Acetovanillone)] | 93%
29 | COc1cc2c(cc1OC)[C@@H](Cc1ccc(Oc3cc(C[C@@H]4c5cc(OC)c(OC)cc5CCN4C)ccc3O)cc1)N(C)CC2 [Dauricine] | 5.34%
30 | c1ccc2c(CCNc3ccc(Nc4ccncc4)cc3)c[nH]c2c1 | 0.66%
31 | O=C(O)c1ccc(Br)c(O)c1 [4-Bromo-3-hydroxybenzoic acid] | 99.3%
32 | CC(=O)NC[C@H]1CN(c2ccc(N3CCOCC3)c(F)c2)C(=O)O1 [Linezolid (Zyvox)] | 81.4%
33 | C[C@H]1[C@H](C)CC[C@]2(C(=O)O)CC[C@]3(C)C(=CC[C@@H]4[C@@]5(C)CCC(=O)C(C)(C)[C@@H]5CC[C@]43C)[C@H]12 [Ursonic acid] | 24.6%
34 | CN(C)C(=O)c1ccc(S(=O)(=O)c2ccc(NC(=O)C(C)(O)C(F)(F)F)c(Cl)c2)cc1 (centres undefined) | 52.9%
